Most compounds without a hit are left out; they make up all but 27% or so of the library.
CYP2C9 inhib = blockers of cytochrome P450 2C9 activity – biochemical, luminescence, ADME assay, primary screen. CYP2C9 Supersomes, luciferin-H conversion. 96,000 tested, 20% active. P11712. inhibition, % at 5 µM;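 active = blocking of liver enzyme CYP2C9 beyond about 50% at 5 µM, limit read from the data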
EphB4 ephrin blk = EphB4-ephrin-B2 interaction antagonists, primary screen, biochemical, TNYL-RAW peptide probe, fluorescence polarization. Ephrin type-B receptor 4 (Homo sapiens), P54760. EphB4 LBD / TNYL-RAW-Alexa532 peptide. inhibition, % at 7 µM. 97,000 tested, 0.15% active. AID 720, 2007;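 active = inhibition above the screen-wide mean inhibition plus 3 SD, cut at about 15% in these data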
CYP2C19 inh = blockers of cytochrome P450 2C19 activity – biochemical, luminescence, ADME assay, primary screen; P33261; CYP2C19 Supersomes, luciferin-H EGE luminescence, 30 min; inhibition, % at 5 µM; 96,000 tested, 21% active; AID 778, 2007;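 active = CYP2C19 inhibition above a set limit at 5 µM in the primary screen, cut at about 50% in these data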
Target sequence (P33261 whole entry, looked up): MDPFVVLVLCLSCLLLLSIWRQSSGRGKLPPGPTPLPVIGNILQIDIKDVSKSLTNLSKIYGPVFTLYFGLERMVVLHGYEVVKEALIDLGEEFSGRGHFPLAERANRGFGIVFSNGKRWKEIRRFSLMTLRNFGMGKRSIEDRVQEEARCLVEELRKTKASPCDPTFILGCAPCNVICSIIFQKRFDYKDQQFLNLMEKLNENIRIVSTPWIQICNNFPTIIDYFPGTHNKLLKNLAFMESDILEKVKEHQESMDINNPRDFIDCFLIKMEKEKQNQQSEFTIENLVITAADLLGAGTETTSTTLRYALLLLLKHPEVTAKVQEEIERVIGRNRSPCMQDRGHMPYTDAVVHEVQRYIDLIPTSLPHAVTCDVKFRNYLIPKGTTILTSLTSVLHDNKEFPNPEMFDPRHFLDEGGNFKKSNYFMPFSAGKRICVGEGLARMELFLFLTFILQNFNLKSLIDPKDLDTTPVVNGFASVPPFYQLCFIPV
CYP2C9 activ = human CYP2C9 activators, primary screen, biochemical, luminescence; AID 1024, 2008; activation factor at 5 µM; 96,000 tested, 1.4% active; recombinant CYP2C9, luciferin-H conversion; stronger effect = higher value; factor 1 = untreated enzyme, 0 = blocked; Cytochrome P450 2C9 (Homo sapiens), P11712;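 active = activation factor of 2 or more for CYP2C9 at a 5 µM dose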
CYP2C19 act = human CYP2C19 activators, primary screen, biochemical, luminescence; Cytochrome P450 2C19 (Homo sapiens), P33261; recombinant CYP2C19, luciferin-H EGE luminescence; stronger effect = higher value; 0 = fully inhibited enzyme, 1 = untreated enzyme; activation factor at 5 µM; 96,000 tested, under 10 active; AID 1025, 2008;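 active = activation factor of at least 2 at 5 µM in the primary screen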
Hits are given with their value; 0 = inactive; - = not tested or not shown.

SMILES | CYP2C9 inhib | EphB4 ephrin blk | CYP2C19 inh | CYP2C9 activ | CYP2C19 act
CCOC(=O)C1=C(C)NC(=O)NC1c1ccc(OC)c(Cl)c1 (stereo not drawn) | 0 | - | 0 | 0 | 0
COC(=O)c1ccc(C2/C(=C(/O)c3ccc(OC)cc3)C(=O)C(=O)N2Cc2ccco2)cc1 (stereo not drawn) | - | 0 | - | - | -
Fc1ccc(CNc2nc3ccccc3n3cnnc23)cc1 | 0 | 0 | 0 | 0 | 0
O=C(NCc1ccco1)C1CC(=O)N(CCc2ccccc2)C1 (stereo not drawn) | 0 | 0 | 0 | 0 | 0
COc1ccccc1C(=O)Nc1cccc(-c2cn3ccsc3n2)c1 | 0 | 0 | 0 | 0 | 0
CN(C)c1ccc(N/C=C/C(=O)c2ccccc2)cc1 | 73.1 | 0 | 98.7 | 0 | 0
Cc1ccc(-c2nnn(CC(=O)N(Cc3cccs3)C(C(=O)NC3CCCC3)c3ccncc3)n2)cc1 (stereo not drawn) | - | 0 | - | - | -
Cc1sc2nc(SCC(=O)NCc3ccco3)[nH]c(=O)c2c1C | 0 | - | 0 | 0 | 0
COc1ccc(N2CCN(c3nc4c(c(=O)n(C)c(=O)n4C)n3Cc3ccccc3)CC2)cc1 | 68 | 0 | 0 | 0 | 0
O=C(O)c1cccc(NC(=O)c2cccc(NC(=O)C3CCCO3)c2)c1 (stereo not drawn) | 0 | 0 | 0 | 0 | 0
CCCCS/C(N)=N/N=C/c1ccccc1O | 82 | 0 | 88 | 0 | 0
O=C1c2ccccc2C(=O)N1CC1c2ccccc2CCN1S(=O)(=O)c1cnc[nH]1 (stereo not drawn) | 97.2 | - | 78.4 | 0 | 0
O=C(Nc1ccc(N2CCCCC2)c(Cl)c1)c1ncn[nH]1 | 0 | 0 | 0 | 0 | 0
CS(=O)(=O)N1CCN(C(=O)c2c(F)cccc2F)CC1 | 0 | 0 | 0 | 0 | 0
CCC(=O)Nc1ccc(Cl)c(NC(=O)c2cccnc2)c1 | 0 | 0 | 0 | 0 | 0
Cc1cccc(Oc2ncnc3oc(-c4ccccc4)cc23)c1C | 54.0 | 0 | 0 | 0 | 0
Fc1ccc(C(c2nnnn2C2CCCC2)N2CCN(Cc3ccncc3)CC2)cc1 (stereo not drawn) | 81 | 0 | 91 | 0 | 0
Cc1ncc2c(c1OC(=O)c1ccccc1)COC(C)(C)OC2 | 78 | 0 | 100 | 0 | 0
C/C(=N\NC(=O)c1[nH]c2c([N+](=O)[O-])cc(C)cc2c1-c1ccccc1)c1cccnc1 | 0 | 0 | 62 | 0 | 0
CCCCc1nc(NCCNC(=O)c2ccccc2)c(C#N)c2c1CSC(C)(C)C2 | 0 | 0 | 0 | 0 | 0
CCN(CC)S(=O)(=O)c1ccc(S(=O)(=O)N(CC(=O)Nc2ccccc2)CC2CCCO2)cc1 (stereo not drawn) | - | 0 | - | - | -
CCc1ccc2[nH]c(=O)c(CN(CCCN3CCOCC3)C(=O)Nc3ccccc3)cc2c1 | 0 | 0 | 56 | 0 | 0
CSCCC(C(=O)N1CC2(C)CC1CC(C)(C)C2)N1C(=O)c2ccccc2C1=O (stereo not drawn) | - | 0 | - | - | -
Cc1ccc(O)c(NC(=O)C2CC(c3c(F)cccc3Cl)=NO2)c1 (stereo not drawn) | 0 | 0 | 94.3 | 0 | 0
CCOc1ccc(NC(=O)CSc2nnc(C)n2CC2CCCO2)cc1 (stereo not drawn) | 0 | 0 | 0 | 0 | 0
SMILES | CYP2C9 inhib | EphB4 ephrin blk | CYP2C19 inh | CYP2C9 activ | CYP2C19 act
c1cc(N2CCCC2)ccc1C(c1nnnn1C1CCCCC1)N1CCOCC1 (stereo not drawn) | 0 | 0 | 0 | 0 | 0
Cc1ccsc1/C=C/c1ccc2cccc(O)c2n1 | 72.6 | 0 | 56.8 | 0 | 0
CCOc1ccc2c(c1)c1nnc(SCC3CCCO3)nc1n2C (stereo not drawn) | 0 | 0 | 0 | 0 | 0
O=C(Nc1cccc(NC(=O)c2cccs2)c1)c1ccco1 | 0 | 0 | 0 | 0 | 0
O=C(NCc1ccco1)c1cccc(NC(=O)c2ccccc2)c1 | 93 | 0 | 0 | 0 | 0
Cc1ccc[n+](/C(C(=S)NCc2ccco2)=C(/[O-])c2ccccc2Cl)c1 | 0 | 0 | 0 | 0 | 0
CCOC(=O)CSC1=C(C#N)C(C)C2=C(CCCC2=O)N1 (stereo not drawn) | 0 | 0 | 94 | 0 | 0
Cc1cc(OCC(=O)NC(C)C)cc(C)c1Cl | - | 0 | - | - | -
CC1CCN(S(=O)(=O)c2ccc(NC(=O)Cn3nnc(-c4ccccc4F)n3)cc2)CC1 | 80.4 | 0 | 0 | 0 | 0
CCOC(=O)CNC(=O)CSc1nc(NCc2ccccc2)nc(N(C)C)n1 | 0 | 0 | 53 | 0 | 0
CC(=O)C1=NN(c2ccccc2)C2(S1)S/C(=C\c1ccccc1)C(=O)N2c1ccccc1 (stereo not drawn) | 58 | 0 | 0 | 0 | 0
Cc1cccc2cc(CN(Cc3cccnc3)C(=O)c3ccncc3)c(=O)[nH]c12 | 60.7 | - | 73.3 | 0 | 0
c1cc(C(c2nnnn2C2CCCCC2)N2CCN3CCCC3C2)ccn1 (stereo not drawn) | - | 0 | - | - | -
O=C(NCc1ccc(F)cc1)c1cnn2ccccc12 | 0 | 0 | 59.5 | 0 | 0
CCC(C)(C)n1nnnc1C(c1cc2ccc(C)cc2[nH]c1=O)N(Cc1cccnc1)Cc1ccco1 (stereo not drawn) | 89 | 0 | 99 | 0 | 0
Clc1ccc(Sc2cc(Cl)c(-c3ccccc3)nn2)cc1 | 66 | 0 | 55 | 0 | 0
CCOc1ccc(NC(=O)CSc2nnc(C3CC3)n2N)cc1 | 0 | 0 | 0 | 0 | 0
CC(C)COC(=O)NCCOC(=O)Nc1cccc(Cl)c1 | 80 | 0 | 95 | 0 | 0
O=C(Nc1cc2c(cc1Br)OCCO2)c1cccs1 | 0 | 0 | 57 | 0 | 0
Cc1[nH]n(-c2ccc([N+](=O)[O-])cc2)c(=O)c1C=NCCN1CCN(C(=O)c2ccc(Br)cc2)CC1 | 0 | 0 | 0 | 0 | 0
Cc1ccc(NC(=O)/C(=C\C=C\c2ccccc2)NC(=O)c2ccccc2)cc1 | 67.7 | 0 | 0 | 0 | 0
COc1ccc(Br)cc1/C=N/NC(=O)CNC(=O)/C=C/c1ccccc1 | 0 | 0 | 0 | 0 | 0
O=C(C1COc2ccccc2O1)N1CCn2c(nc3ccccc32)C1 (stereo not drawn) | 0 | 0 | 85 | 0 | 0
CCCC(=O)Nc1nc(C)c(-c2csc(Nc3cc(OC)ccc3OC)n2)s1 | 77.8 | 0 | 0 | 0 | 0
Cc1ccc(NC(=O)C2CCCN(S(=O)(=O)c3cnc[nH]3)C2)cc1F (stereo not drawn) | 86.6 | 0 | 93.9 | 0 | 0
SMILES | CYP2C9 inhib | EphB4 ephrin blk | CYP2C19 inh | CYP2C9 activ | CYP2C19 act
Cc1ccc(Cn2c(SCCN3CCCCC3)nc3c2c(=O)n(C)c(=O)n3C)cc1 | 0 | 16 | 0 | 0 | 0
Cc1ccc(OCc2nc(C#N)c(N3CCN(Cc4ccccc4)CC3)o2)cc1 | 84 | 0 | 68 | 0 | 0
O=C(Nc1ncc2c(n1)CC(c1ccco1)CC2=O)c1ccccc1 (stereo not drawn) | 0 | 0 | 0 | 0 | 0
Cc1ccc(C2(C(F)(F)F)NC(=O)N3CCN=C3S2)cc1 (stereo not drawn) | 0 | 0 | 76.1 | 0 | 0
COC(=O)c1cccc(NC(=O)c2cccc(OC)c2)c1 | 0 | 0 | 0 | 0 | 0
Cc1ccc(NCC(=O)c2ccccc2)cc1Cl | 0 | 0 | 0 | 0 | 0
CCOC(=O)CSc1nc(NC#N)nc(N(CC)CC)n1 | - | 0 | - | - | -

Screening data deposited in PubChem by several laboratories.
